From PubChem BioAssay
The list is not random: actives were taken first. Their share in the collection is about 12%.
BAZ2B block – qHTS Assay for Inhibitors of BAZ2B; 4.4% of 360,000 active; AID 504333, 2011; AlphaScreen BAZ2B-H3K14Ac peptide displacement; Bromodomain adjacent to zinc finger domain protein 2B (Homo sapiens), Q9UIF8; Potency, µM (top dose mostly 114 µM), for the others: top-dose activity change, negative = inhibition, hits mostly inhibitors; further: on the % scale 0 is the no-effect control and ±100 the full control effect; nearly all actives have a fitted effect of over 60% in size
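Protein-peptide AlphaScreen: BAZ2B 50 nM, b-H3K14Ac 50 nM, 1x PBS pH 7.4 + 0.01% Tween-20. Preincubation 30 min RT; cpd 30 min RT (top 110 uM); beads 20 min RT, light-protected.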
G9a block – qHTS Assay for Inhibitors of Histone Lysine Methyltransferase G9a. G9a H3K9 monomethylation, AlphaScreen, 2 h. Potency, µM (titrated, usually from 102 µM), for the others: at the top dose activity, negative = inhibition, actives largely listed as inhibitors. Histone-lysine N-methyltransferase EHMT2 (Homo sapiens), Q96KQ7. 8.8% of 350,000 active; further: on the % scale 0 is the no-effect control and ±100 the full control effect; nearly all actives have a fitted effect of over 75% in size
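AlphaScreen read-out: biotin-H3K9 peptide (500 nM) methylation by 20 nM enzyme with 20 uM SAM, 2 h at room temperature after 15 min compound preincubation; anti-monomethyl H3K9 antibody plus donor/acceptor beads, 10 min dark.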
HP1b chromo inh – HTS for Inhibitors of HP1-beta Chromodomain Interactions with Methylated Histone Tails; Potency, µM (doses to about 114 µM), for the others: at the top dose activity change, negative = inhibition, hits mostly inhibitors; AlphaScreen HP1-beta / biotin-H3K9me3 peptide binding; 0.56% of 390,000 active; further: nearly all actives have a fitted effect of over 70% in size
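HP1-beta protein (50 nM final) preincubated 30 min at room temperature with biotinylated H3(1-18)K9me3 peptide (50 nM) in PBS pH 7.4, 0.01% Tween-20, then compound added for 30 min. AlphaScreen streptavidin donor/nickel chelate acceptor beads (10 ug/mL final), 30 min dark, luminescence read.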
TDP1 inh – qHTS Assay for Inhibitors of Tyrosyl-DNA Phosphodiesterase (TDP1). Potency, µM (top dose mostly 130 µM), for inactives: top-dose activity change, negative = inhibition, usual class: inhibitors. 0.28% of 350,000 active. recombinant TDP1, AlphaScreen DNA substrate cleavage; further: on the % scale 0 is the no-effect control and ±100 the full control effect; nearly all actives have a fitted effect of over 40% in size
Target sequence (Q9NUW8 whole entry, looked up): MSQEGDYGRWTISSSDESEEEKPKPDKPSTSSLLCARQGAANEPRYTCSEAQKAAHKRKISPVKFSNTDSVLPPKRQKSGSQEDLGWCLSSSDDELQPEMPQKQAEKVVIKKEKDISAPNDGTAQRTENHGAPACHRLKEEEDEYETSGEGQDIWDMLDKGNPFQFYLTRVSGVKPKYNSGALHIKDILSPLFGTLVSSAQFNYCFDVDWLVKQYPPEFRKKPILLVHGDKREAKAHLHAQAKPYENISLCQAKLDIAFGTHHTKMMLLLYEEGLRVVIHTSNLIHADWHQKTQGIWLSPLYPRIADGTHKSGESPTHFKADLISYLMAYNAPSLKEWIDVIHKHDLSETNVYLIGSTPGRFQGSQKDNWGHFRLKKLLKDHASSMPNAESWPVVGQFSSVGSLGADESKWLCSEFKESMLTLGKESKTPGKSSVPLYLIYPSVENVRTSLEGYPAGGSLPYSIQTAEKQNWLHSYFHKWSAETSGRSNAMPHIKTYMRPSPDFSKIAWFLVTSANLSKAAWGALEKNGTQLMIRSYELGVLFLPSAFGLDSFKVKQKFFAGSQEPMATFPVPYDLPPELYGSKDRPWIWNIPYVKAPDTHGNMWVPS
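Steps: enzyme plus compound, 15 min RT; add biotin/phosphotyrosine-FITC oligonucleotide (15 nM final), react 5 min; add donor/acceptor beads (10 ug/ml final), 10 min; read AlphaScreen. Tdp1 at 1 nM final.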
JMJD2A Tudor – qHTS Assay for Inhibitors of JMJD2A-Tudor Domain; Lysine-specific demethylase 4A (Homo sapiens), O75164; AlphaScreen JMJD2A-Tudor / H3K4me3 peptide binding; Potency, µM (doses to about 114 µM), for inactives: at the top dose activity change, negative = inhibition, hits mostly inhibitors; 4.4% of 390,000 active; AID 504339, 2011; further: on the % scale 0 is the no-effect control and ±100 the full control effect; nearly all actives have a fitted effect of over 50% in size
Sfp PPTase inh – qHTS Assay for Inhibitors of Bacillus subtilis Sfp phosphopantetheinyl transferase (PPTase); 4'-phosphopantetheinyl transferase ffp (Bacillus subtilis), Q9F4F7; Biochemical Sfp PPTase activity, qHTS; Potency, µM, inactives show largest response in the series, negative = inhibition, actives largely listed as inhibitors; 3.5% of 310,000 active; AID 1490, 2009;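 further: the enzyme is Sfp with the accession as filed and its product quenches rhodamine fluorescence; 0% = enzyme reaction without inhibitor and -100% = no enzyme wells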
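Fluorescence-quenching assay: 15 nM Sfp-PPTase preincubated 15 min at room temperature with compound, then 5 uM rhodamine-CoA and 12.5 uM BHQ-2-labelled YbbR peptide added. Fluorescence (ex 525/em 598 nm) read at start and after 30 min; difference gives rate.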
Numbers without * were called inactive; ? = inconclusive; . = no result shown; [ ] = another dose, or the depositor's remark. The call rests on the fitted dose curve; in most records, active means well fitted curve in the direction sought with a large enough effect; inconclusive means small, poorly fitted or top-dose-only effect, or another doubt; inactive means no such curve, though single readings can be large; an effect the other way counts as inactive or inconclusive. Potency means the concentration at half of the fitted maximal effect.

SMILES | BAZ2B block | G9a block | HP1b chromo inh | TDP1 inh | JMJD2A Tudor | Sfp PPTase inh
CCOC(=O)Nc1ccc2c(c1)N(CCCN(C)C)c1ccccc1CC2 | -1%[0.457 µM] | -48%[59 µM] | 6% | . | ? | 2%
CCc1nc2nc(C)c(NS(=O)(=O)c3ccc(F)cc3)c(=O)n2[nH]1 | 12% | 25µM* | -11% | 3% | -3% | 10%
Cc1ccc(CNC(=O)CSc2nc(=O)n3cccc(C)c3n2)cc1 | 3% | 6%[59 µM] | 30% | . | -8% | .
Cc1ccc(-c2noc(CCC(=O)N(C)c3ccccc3C)n2)cc1 | 2% | 12% | 43% | 2% | 4% | 50µM*
Cc1ccc(C)c(Cn2c(=O)n(CCCCC(=O)NCc3ccc4c(c3)OCO4)c(=O)c3ccccc32)c1 | -11% | 8%[59 µM] | 15% | -1% | -10% | .
CCc1ccc(/C=C2\SC(=S)N(CCC(=O)NCCCN3CCOCC3)C2=O)cc1 | 35µM* | . | -8% | 7% | ? | -13%
Cc1c(/C(O)=C2/C(=O)C(=O)N(Cc3cccnc3)C2c2cccs2)cnn1-c1ccccc1 (stereo unspecified) | -31% | ? | 17% | 0% | -25% | -5%
Cc1ccc(-c2ccc(/C=C3\C(=O)ON=C3c3ccccc3)o2)c([N+](=O)[O-])c1 | 10µM* | 27%[0.501 µM] | -55% | 5% | 22µM* | 22µM*
CCOc1ccccc1NC(=O)C1CCCN1S(=O)(=O)c1ccc2nc(-c3ccccc3)[nH]c2c1 (stereo unspecified) | ? | -12%[59 µM] | 14% | 5% | -36% | .
Cc1ccc(C(=O)NC(=S)NNC(=O)c2ccccc2O)cc1 | 3% | ? | 24% | . | -7% | 26%
N#Cc1cc2c(nc1SCc1nc3ccccc3[nH]1)CCC2 | 9% | ? | . | 10% | . | 56µM*
Cc1ccc(OCC(=O)Nc2ccc(S(=O)(=O)Nc3ccccn3)cc2)cc1C | -4% | 50µM* | 26% | 1% | -9% | -5%
Cc1ccc(OCCCCN2CCCCC2)cc1 | -30% | -3%[59 µM] | 31% | . | -7% | 17%
O=c1[nH]cnc(CN2CCCCC2)c1O | . | . | 23% | . | 50µM* | .
Cc1ccc(-c2csc(/C(C#N)=C(\O)CCl)n2)cc1 | -29% | 35µM* | -2% | 3% | ? | 4%
COc1ccc(CNC(=O)c2cc3cccc4c3n2CC(C)S4)c(OC)c1 (stereo unspecified) | -21% | -27%[59 µM] | 24% | 0% | 2% | .
Cc1ccccc1CSc1nc2c(sc3ccccc32)c(=O)n1CCCC(=O)NCCCOC(C)C | -12% | 2%[59 µM] | 45% | 1% | -2% | .
O=C(Nc1nc2c(s1)CN(Cc1ccccc1)CC2)c1c(F)cccc1F | . | 8.9µM* | -8% | 5% | 50µM* | -6%
COC(=O)[C@@H]1C[C@H]1[C@@H](NC(=O)c1cc(C)nn1C)c1ccccc1 | . | . | . | -2% | . | 9%
CCC1=NN2C(=N)/C(=C\c3cccn3-c3ccc(Cl)cc3)C(=O)N=C2S1 | ? | -9%[59 µM] | -4% | 2% | -36% | 0%
COc1ccc(/C=N/c2oc(C)c(C)c2C#N)c(OC)c1 | -8% | 50µM* | 32% | -2% | 12% | -5%
O=C(COC(=O)c1ccc(OC(F)(F)F)cc1)Nc1ncccn1 | . | . | -13% | 22µM* | 56µM* | .
CC(C)c1ccc(Nc2c([N+](=O)[O-])c(=O)n(C)c3ccccc23)cc1 | ? | ? | -9% | 4% | ? | -1%
CC(=N\NC(=O)c1ccccc1)/C(=N/O)C(=O)Nc1ccccc1 | 56µM* | 24% | 47% | 11% | -10% | 4%
CN(Cc1ccccc1)C(=O)N1CCOCC1 | 0% | . | 40% | -4% | 14% | 9%
SMILES | BAZ2B block | G9a block | HP1b chromo inh | TDP1 inh | JMJD2A Tudor | Sfp PPTase inh
CCN(CC)S(=O)(=O)c1ccc(NC2c3ncccc3C(=O)N2Cc2ccccc2)cc1 (stereo unspecified) | ? | . | -5% | 4% | 28µM* | -25%
CN1CCN(c2ccccc2NC(=O)c2ccc(N3CCCCC3)c([N+](=O)[O-])c2)CC1 | 40µM* | ? | ? | 3% | 50µM* | ?
Cc1c(C(=O)NCc2ccccc2)sc2nc3n(c(=O)c12)CCCCC3 | ? | 10µM* | 33% | -4% | ? | .
C[N+]12CCCCC1C(COC(=O)c1ccc3c(c1)OCO3)CCC2 (stereo unspecified) | ? | ? | ? | 6% | 20µM* | 7%
O=C(Cn1c(-c2cccs2)cc2ccccc21)NCc1ccccc1Br | -6% | -22%[59 µM] | 39% | 0% | -18% | .
N=c1c2ccccc2nnn1-c1ccc(C(F)(F)F)cc1 | 15% | 62%[12.7 µM] | -17% | 1% | -33% | -13%
Cc1cc(C)cc(C(=O)NC(CC(N)=O)c2ccc(N3CCC(Br)CC3)c([N+](=O)[O-])c2)c1 (stereo unspecified) | -37% | ? | 33% | . | -29% | 17%
COc1ccc(C)c2sc(N(CCCN(C)C)C(=O)c3ccc(S(=O)(=O)N(C)C)cc3)nc12 | . | ? | 24% | -1% | -1% | -11%
Cc1ccccc1-c1cccc([C@@H]2C[C@H]3CN(Cc4cccnc4)C(=O)[C@]34CCCN24)c1 | -27% | 50µM* | -12% | . | ? | 0%
CCNc1nc(NCC)nc(OCCOC(C)=O)n1 | 36% | 27%[59 µM] | 18% | 5% | -15% | 12%
O=C(O)C1Nc2c(C(F)(F)F)ccc(Cl)c2C2C=CCC12 (stereo unspecified) | ? | 10µM* | -4% | . | -26% | ?
COc1ccc(OC)c(NC(=O)COC(=O)CCS(=O)(=O)c2ccc(Cl)cc2)c1 | . | . | 18% | 1% | -5% | .
CCOc1ccc(NC(=O)c2ccc(N)cc2)cc1 | 11% | 24%[59 µM] | 50% | -8% | -13% | 16%
Cc1n[nH]c(=S)n1-c1ccccc1 | -31% | . | 20% | 3% | 89µM* | -3%
O=C(COC(=O)/C=C/c1ccco1)Nc1ccccc1 | ? | 56µM* | -2% | . | -23% | -9%
